Targets with a hit are over-represented here; the source holds about 7,900 in all. About 0.6% of all pairs of compound and target were hits.

Chain of UniProt O15228 (O15228 whole entry, looked up): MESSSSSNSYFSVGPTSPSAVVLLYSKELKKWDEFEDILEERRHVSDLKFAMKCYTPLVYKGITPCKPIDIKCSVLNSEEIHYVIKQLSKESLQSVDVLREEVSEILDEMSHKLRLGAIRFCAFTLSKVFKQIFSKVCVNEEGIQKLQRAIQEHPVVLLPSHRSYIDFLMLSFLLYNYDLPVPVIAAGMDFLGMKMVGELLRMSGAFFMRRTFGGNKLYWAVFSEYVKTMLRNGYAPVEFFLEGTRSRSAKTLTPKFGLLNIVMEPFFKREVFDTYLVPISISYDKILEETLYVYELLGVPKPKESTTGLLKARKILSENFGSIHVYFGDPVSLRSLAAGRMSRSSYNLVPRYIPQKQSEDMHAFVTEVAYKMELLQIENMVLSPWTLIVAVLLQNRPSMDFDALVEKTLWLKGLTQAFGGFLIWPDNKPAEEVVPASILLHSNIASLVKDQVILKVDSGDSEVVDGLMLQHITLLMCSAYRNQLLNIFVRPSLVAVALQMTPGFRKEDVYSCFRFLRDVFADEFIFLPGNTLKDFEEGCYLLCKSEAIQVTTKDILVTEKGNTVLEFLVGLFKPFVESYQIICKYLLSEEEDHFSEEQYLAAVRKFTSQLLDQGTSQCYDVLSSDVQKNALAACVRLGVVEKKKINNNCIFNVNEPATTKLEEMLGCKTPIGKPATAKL
Chain of UniProt Q53T59 (Q53T59 whole entry, looked up): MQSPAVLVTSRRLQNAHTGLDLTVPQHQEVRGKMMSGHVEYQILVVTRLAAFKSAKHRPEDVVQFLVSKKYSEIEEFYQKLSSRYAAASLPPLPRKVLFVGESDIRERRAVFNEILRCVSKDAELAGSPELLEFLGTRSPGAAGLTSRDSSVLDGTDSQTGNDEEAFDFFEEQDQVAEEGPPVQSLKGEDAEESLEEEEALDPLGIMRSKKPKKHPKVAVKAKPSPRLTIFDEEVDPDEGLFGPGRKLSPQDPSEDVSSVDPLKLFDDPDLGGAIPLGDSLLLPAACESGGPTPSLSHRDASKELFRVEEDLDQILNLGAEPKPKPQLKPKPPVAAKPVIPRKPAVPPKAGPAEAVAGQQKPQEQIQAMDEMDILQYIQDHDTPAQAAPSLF
Chain of UniProt O60725 (O60725 whole entry, looked up): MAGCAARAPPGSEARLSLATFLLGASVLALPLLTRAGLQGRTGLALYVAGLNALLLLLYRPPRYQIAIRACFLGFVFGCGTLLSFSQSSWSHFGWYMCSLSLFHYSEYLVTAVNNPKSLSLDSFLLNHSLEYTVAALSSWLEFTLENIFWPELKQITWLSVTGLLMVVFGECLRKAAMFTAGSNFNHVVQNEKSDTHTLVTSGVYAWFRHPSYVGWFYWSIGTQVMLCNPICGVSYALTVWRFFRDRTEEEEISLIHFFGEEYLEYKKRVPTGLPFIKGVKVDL
Chain of UniProt I6L899 (I6L899 whole entry, looked up): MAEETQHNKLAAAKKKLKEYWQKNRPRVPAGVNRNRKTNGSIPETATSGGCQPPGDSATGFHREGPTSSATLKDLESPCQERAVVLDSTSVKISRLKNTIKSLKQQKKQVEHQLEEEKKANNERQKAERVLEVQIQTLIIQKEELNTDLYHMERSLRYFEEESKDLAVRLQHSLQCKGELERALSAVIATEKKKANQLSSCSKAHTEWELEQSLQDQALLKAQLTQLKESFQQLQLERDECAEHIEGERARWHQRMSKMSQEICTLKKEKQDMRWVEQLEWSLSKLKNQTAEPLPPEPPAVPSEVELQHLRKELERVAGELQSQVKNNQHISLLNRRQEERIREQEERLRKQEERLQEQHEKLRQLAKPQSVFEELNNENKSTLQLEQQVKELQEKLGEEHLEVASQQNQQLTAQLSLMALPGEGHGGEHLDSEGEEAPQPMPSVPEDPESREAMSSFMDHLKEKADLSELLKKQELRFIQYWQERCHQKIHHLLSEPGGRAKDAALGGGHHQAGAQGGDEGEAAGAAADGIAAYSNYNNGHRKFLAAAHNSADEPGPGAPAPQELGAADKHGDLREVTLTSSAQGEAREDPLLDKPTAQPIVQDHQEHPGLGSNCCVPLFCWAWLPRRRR
Chain of UniProt P60520 (P60520 whole entry, looked up): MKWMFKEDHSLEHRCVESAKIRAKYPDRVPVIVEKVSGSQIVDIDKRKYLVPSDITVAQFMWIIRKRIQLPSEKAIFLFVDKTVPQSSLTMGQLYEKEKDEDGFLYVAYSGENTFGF
Chain of UniProt Q969S8 (Q969S8 whole entry, looked up): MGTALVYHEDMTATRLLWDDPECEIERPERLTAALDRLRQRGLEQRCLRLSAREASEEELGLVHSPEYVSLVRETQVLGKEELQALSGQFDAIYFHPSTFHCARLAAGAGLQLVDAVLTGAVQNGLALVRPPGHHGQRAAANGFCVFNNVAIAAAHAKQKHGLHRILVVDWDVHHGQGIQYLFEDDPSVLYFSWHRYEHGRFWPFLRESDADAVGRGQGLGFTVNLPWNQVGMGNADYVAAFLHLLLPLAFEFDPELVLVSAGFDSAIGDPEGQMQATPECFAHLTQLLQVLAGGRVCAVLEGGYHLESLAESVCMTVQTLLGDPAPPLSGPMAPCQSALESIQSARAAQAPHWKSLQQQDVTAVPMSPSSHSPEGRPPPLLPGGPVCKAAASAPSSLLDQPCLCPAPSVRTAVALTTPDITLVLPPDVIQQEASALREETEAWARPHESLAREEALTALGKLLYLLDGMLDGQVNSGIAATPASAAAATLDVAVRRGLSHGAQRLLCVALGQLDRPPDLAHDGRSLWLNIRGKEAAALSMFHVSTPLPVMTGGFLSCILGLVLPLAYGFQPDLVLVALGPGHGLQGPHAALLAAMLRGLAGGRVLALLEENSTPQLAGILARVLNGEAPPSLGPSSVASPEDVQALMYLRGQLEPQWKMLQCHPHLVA
Chain of UniProt Q13227 (Q13227 whole entry, looked up): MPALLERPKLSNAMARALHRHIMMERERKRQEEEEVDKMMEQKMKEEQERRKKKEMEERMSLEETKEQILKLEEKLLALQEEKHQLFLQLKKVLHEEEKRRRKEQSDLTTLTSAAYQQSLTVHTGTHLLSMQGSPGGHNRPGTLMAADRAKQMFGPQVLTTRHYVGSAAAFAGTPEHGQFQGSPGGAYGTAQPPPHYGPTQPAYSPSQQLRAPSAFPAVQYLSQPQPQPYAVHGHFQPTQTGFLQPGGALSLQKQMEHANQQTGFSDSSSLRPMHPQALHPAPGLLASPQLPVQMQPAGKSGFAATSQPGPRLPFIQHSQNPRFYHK
Chain of UniProt Q04446 (Q04446 whole entry, looked up): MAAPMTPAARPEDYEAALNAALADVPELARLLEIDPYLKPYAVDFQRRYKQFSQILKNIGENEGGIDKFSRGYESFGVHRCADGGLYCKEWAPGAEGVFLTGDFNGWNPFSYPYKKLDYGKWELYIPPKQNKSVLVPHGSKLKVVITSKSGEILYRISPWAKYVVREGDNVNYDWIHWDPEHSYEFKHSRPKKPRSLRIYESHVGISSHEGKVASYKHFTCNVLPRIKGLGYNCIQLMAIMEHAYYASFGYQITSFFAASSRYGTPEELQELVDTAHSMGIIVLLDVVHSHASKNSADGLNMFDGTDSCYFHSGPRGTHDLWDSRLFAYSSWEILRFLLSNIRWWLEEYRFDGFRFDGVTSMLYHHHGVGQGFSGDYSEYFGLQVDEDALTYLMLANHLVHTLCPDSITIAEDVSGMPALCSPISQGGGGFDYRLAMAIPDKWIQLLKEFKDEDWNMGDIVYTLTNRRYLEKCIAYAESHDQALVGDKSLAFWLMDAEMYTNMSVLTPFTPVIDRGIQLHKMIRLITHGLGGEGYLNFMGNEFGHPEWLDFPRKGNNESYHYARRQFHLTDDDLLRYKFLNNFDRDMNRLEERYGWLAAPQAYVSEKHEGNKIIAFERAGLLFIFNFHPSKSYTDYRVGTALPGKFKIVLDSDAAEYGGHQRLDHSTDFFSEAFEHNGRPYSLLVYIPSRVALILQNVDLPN
Chain of UniProt Q9Y613 (Q9Y613 whole entry, looked up): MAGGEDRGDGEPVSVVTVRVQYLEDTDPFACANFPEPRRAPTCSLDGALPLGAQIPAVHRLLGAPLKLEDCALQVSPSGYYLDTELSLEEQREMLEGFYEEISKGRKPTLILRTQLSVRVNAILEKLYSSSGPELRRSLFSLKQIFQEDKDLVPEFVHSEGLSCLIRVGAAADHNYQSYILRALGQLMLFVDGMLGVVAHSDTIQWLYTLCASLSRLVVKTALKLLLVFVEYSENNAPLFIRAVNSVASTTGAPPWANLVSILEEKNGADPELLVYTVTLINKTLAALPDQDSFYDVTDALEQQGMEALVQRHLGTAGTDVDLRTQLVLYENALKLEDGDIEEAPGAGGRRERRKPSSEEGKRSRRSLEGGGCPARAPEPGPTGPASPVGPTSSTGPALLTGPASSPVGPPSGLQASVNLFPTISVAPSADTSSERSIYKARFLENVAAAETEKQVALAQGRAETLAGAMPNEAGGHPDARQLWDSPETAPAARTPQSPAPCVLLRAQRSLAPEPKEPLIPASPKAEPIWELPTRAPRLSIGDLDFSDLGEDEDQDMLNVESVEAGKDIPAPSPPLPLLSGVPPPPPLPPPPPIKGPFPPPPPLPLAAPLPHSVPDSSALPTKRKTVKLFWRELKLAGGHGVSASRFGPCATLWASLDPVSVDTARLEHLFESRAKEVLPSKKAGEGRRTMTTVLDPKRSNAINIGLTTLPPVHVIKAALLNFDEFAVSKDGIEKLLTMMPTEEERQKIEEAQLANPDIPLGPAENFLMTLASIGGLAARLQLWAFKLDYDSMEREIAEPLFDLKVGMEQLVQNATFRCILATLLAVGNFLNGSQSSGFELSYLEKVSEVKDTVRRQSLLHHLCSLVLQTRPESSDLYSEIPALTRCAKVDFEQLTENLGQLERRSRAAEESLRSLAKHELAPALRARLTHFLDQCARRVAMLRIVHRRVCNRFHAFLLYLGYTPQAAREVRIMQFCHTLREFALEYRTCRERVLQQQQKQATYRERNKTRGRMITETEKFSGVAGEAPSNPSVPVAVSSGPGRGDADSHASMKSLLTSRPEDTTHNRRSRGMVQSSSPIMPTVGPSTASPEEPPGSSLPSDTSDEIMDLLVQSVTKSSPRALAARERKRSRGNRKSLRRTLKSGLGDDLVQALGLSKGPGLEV

Compound in the first experiment: CNC(=O)C1=CC=CC=C1NC2=NC(=NC=C2Cl)NC3=C(C=C(C=C3)N4CCOCC4)OC
In words: log2 fold change, soluble protein after heating vs DMSO (PISA); higher = thermal stabilisation; K562 cells, 10 uM, 30 min; active = over 0.2 and 3.5 SD of the protein, either way, in both replicates (recomputed). The procedure, abridged:
(§1)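 K562 cells at 2×10^6 cells/mL were treated for 30 min with 10 μM compound, and aliquots were heated for 3 min over 48°C-58°C before pooling. Extraction used PBS with 0.5% NP-40 at 4°C, and soluble protein was the supernatant after 21,000xg for 90 min, measured by TMTpro 16plex LC-MS/MS with channel sums equalised. Thermal stability values, relative to control samples and from duplicates, are log2 fold changes.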
Consider HBZ, A0A494C057, for which the log2 fold change is 0.005 (inactive).
Still for that read-out and setting: the figure for FMR1 (UniProt Q06787) is 0.006 (inactive); for GNPAT (UniProt O15228) it is 0.045 (inactive); for GOPC (UniProt Q9HD26) it is 0.216 (inactive).
On the same count and under the same terms, the figure for HNRNPUL1 (UniProt M0R247) is -0.145 (inactive); for GPS2 (UniProt Q13227) it is 0.008 (inactive).
In the case of IDH3A isoform 2 (UniProt P50213), the log2 fold change was -0.117 (inactive).
On the same count and under the same terms, the figure for FHOD1 (UniProt Q9Y613) is -0.027 (inactive); for GREB1 (UniProt Q4ZG55) it is -0.113 (inactive).
On the same count and under the same terms, the figure for IGF2 isoform 3 (UniProt P01344) is -0.033 (inactive); for HSPA8 (UniProt E9PN89) it is -0.057 (inactive); for GPD1 (UniProt P21695) it is -0.298 (inactive).
Same read-out and setting: for HDAC7 isoform 5 (UniProt Q8WUI4) the value was -0.2 (inactive); for GABARAPL2 (UniProt P60520), 0.011 (inactive); for FAT2 (UniProt Q9NYQ8), -0.206 (inactive).
For the target FBXO9 (UniProt Q9UK97), the log2 fold change is 0.141 (inactive).
Same read-out and setting: for GPNMB (UniProt Q14956) the value was -0.221 (inactive); for FYB1 isoform 3 (UniProt O15117), 0 (inactive); for ICMT (UniProt O60725), 0.061 (inactive).
Still for that read-out and setting: for FAT1 (UniProt Q14517) the value was -0.041 (inactive).
The same measure, in the same setting: for GTF2A1 (UniProt P52655) the value was -0.007 (inactive); for HS1BP3 (UniProt Q53T59), -0.005 (inactive).
For GSTT1 (UniProt P30711), the log2 fold change was -0.029 (inactive).
The same measure, in the same setting: for GBE1 (UniProt Q04446) the value was -0.027 (inactive); for HDAC10 (UniProt Q969S8), 0.108 (inactive).
Still for that read-out and setting: the figure for HNRNPK isoform 3 (UniProt P61978) is -0.05 (inactive); for GOLGA8R (UniProt I6L899) it is -0.148 (inactive); for GOLGA6B (UniProt A6NDN3) it is -0.066 (inactive).
Still for that read-out and setting: the figure for HSPA2 (UniProt P54652) is 0.809 (active).

Compound in a further experiment: CNC(=O)c1ccc(Nc2ncc(C(F)(F)F)c(NCc3nccnc3N(C)S(C)(=O)=O)n2)cc1 [defactinib]
Described as above. The procedure, abridged:
as §1
For GNPAT (UniProt O15228), the log2 fold change was -0.035 (inactive).
On the same count and under the same terms, for GOPC (UniProt Q9HD26) the value was 0.033 (inactive).
As for FCF1 (UniProt Q9Y324), the log2 fold change was 0.26 (inactive).
On the same count and under the same terms, the figure for GPS2 (UniProt Q13227) is -0.079 (inactive).
Same read-out and setting: the figure for FHOD1 (UniProt Q9Y613) is -0.042 (inactive); for GNL3 (UniProt Q9BVP2) it is 0.005 (inactive).
Same read-out and setting: for GREB1 (UniProt Q4ZG55) the value was -0.008 (inactive); for IGF2 isoform 3 (UniProt P01344), 0.007 (inactive); for HSPA8 (UniProt E9PN89), 0.044 (inactive).
With GPD1 (UniProt P21695), the log2 fold change was -0.072 (inactive).
Same read-out and setting: for HDAC7 isoform 5 (UniProt Q8WUI4) the value was -0.011 (inactive); for FIZ1 (UniProt Q96SL8), 0.06 (inactive).
On the same count and under the same terms, for GABARAPL2 (UniProt P60520) the value was -0.019 (inactive); for FAT2 (UniProt Q9NYQ8), 0.011 (inactive); for FBXO9 (UniProt Q9UK97), 0.052 (inactive).
Same read-out and setting: for FYB1 isoform 3 (UniProt O15117) the value was -0.112 (inactive); for ICMT (UniProt O60725), -0.034 (inactive); for FAT1 (UniProt Q14517), -0.05 (inactive).
Regarding GTF2A1 (UniProt P52655), the log2 fold change is -0.038 (inactive).
Same read-out and setting: for HS1BP3 (UniProt Q53T59) the value was -0.066 (inactive); for GSTT1 (UniProt P30711), -0.027 (inactive); for GBE1 (UniProt Q04446), -0.195 (inactive).
Take HDAC10 (UniProt Q969S8): the log2 fold change was 0.067 (inactive).
Same read-out and setting: for HNRNPK isoform 3 (UniProt P61978) the value was 0.096 (inactive).
Same read-out and setting: the figure for GEMIN2 (UniProt O14893) is -0.041 (inactive); for GOLGA8R (UniProt I6L899) it is -0.197 (inactive).
Still for that read-out and setting: the figure for GSE1 (UniProt Q14687) is 0.027 (inactive).
In the case of GOLGA6B (UniProt A6NDN3), the log2 fold change was -0.211 (inactive).

Compound in a further experiment: CNCc1ccc(-c2[nH]c3cc(F)cc4c3c2CCNC4=O)cc1 [rucaparib]
Described as above. The procedure, abridged:
as §1
As to HBZ, A0A494C057, the log2 fold change is -0.058 (inactive).
Same read-out and setting: for FMR1 (UniProt Q06787) the value was 0.19 (inactive).
The same measure, in the same setting: the figure for GNPAT (UniProt O15228) is -0.06 (inactive); for FCF1 (UniProt Q9Y324) it is 0.187 (inactive); for HNRNPUL1 (UniProt M0R247) it is 0.09 (inactive).
Turning to GPS2 (UniProt Q13227), the log2 fold change is 0.02 (inactive).
On the same count and under the same terms, the figure for FHOD1 (UniProt Q9Y613) is 0.442 (inactive).
Same read-out and setting: for GNL3 (UniProt Q9BVP2) the value was -0.052 (inactive); for HSPA8 (UniProt E9PN89), 0.101 (inactive); for HDAC7 isoform 5 (UniProt Q8WUI4), -0.033 (inactive).
For FIZ1 (UniProt Q96SL8), the log2 fold change is -0.012 (inactive).
Consider GABARAPL2 (UniProt P60520), for which the log2 fold change was -0.111 (inactive).
Same read-out and setting: the figure for FAT2 (UniProt Q9NYQ8) is -0.007 (inactive).
The same measure, in the same setting: the figure for FBXO9 (UniProt Q9UK97) is 0.055 (inactive); for GPNMB (UniProt Q14956) it is 0.007 (inactive); for FYB1 isoform 3 (UniProt O15117) it is 0.028 (inactive).
On the same count and under the same terms, the figure for ICMT (UniProt O60725) is 0.037 (inactive); for GTF2A1 (UniProt P52655) it is -0.021 (inactive).
HS1BP3 (UniProt Q53T59): the log2 fold change was -0.038 (inactive).
Same read-out and setting: the figure for GSTT1 (UniProt P30711) is 0.028 (inactive); for GBE1 (UniProt Q04446) it is -0.132 (inactive); for HDAC10 (UniProt Q969S8) it is 0.024 (inactive).
The same measure, in the same setting: for HNRNPK isoform 3 (UniProt P61978) the value was 0.032 (inactive); for GEMIN2 (UniProt O14893), 0.136 (inactive).
The same measure, in the same setting: for GOLGA8R (UniProt I6L899) the value was 0.189 (inactive).

(Values after the supplement of paper PMC10849652.)
